Assay results taken from the supplement of paper PMC9694430.

Key:
Assay in all cases: thermal shift delta Tm vs DMSO control; higher = stronger stabilization (binding)
Conditions in all cases: 12.5 µM; protein concentration 2 µM
LOC_OS02G45750-cb003 = system: LOC_OS02G45750-cb003
How it was run: (§1)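 Thermal shift values come from differential scanning fluorimetry on purified rice kinase domains made in E. coli, with melting temperatures obtained from Boltzmann fits. Samples of 19.5 μl held 2 μM kinase, 100 mM potassium phosphate pH 7.5, 150 mM NaCl, 10% glycerol, 5 × SYPRO Orange and compound in DMSO, and were heated from 25°C to 95°C at 0.05°C/s. Each shift is a triplicate mean relative to the DMSO-only protein sample.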

LOC_OS02G54510-cb004 = system: LOC_OS02G54510-cb004
How it was run: as §1

LOC_OS03G04050-cb001 = system: LOC_OS03G04050-cb001
How it was run: as §1

LOC_OS03G12390-cb001 = system: LOC_OS03G12390-cb001
How it was run: as §1

LOC_OS03G27990-cb004 = system: LOC_OS03G27990-cb004
How it was run: as §1

LOC_OS03G50450-cb001 = system: LOC_OS03G50450-cb001
How it was run: as §1

LOC_OS03G50810-cb003 = system: LOC_OS03G50810-cb003
How it was run: as §1

LOC_OS04G35114-cb001 = system: LOC_OS04G35114-cb001
How it was run: as §1

LOC_OS04G38480-cb003 = system: T1, LOC_OS04G38480-cb003
T1 sequence (whole entry): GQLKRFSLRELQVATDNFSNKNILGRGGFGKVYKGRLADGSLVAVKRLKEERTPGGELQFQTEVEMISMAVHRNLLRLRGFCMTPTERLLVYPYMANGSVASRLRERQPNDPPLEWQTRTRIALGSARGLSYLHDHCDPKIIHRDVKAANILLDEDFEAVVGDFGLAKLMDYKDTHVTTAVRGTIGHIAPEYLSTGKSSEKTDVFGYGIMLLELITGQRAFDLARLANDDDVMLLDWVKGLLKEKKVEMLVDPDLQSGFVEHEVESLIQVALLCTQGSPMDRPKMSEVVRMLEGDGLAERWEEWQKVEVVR
How it was run: as §1

LOC_OS04G41100-cb001 = system: T2, LOC_OS04G41100-cb001
T2 sequence (whole entry): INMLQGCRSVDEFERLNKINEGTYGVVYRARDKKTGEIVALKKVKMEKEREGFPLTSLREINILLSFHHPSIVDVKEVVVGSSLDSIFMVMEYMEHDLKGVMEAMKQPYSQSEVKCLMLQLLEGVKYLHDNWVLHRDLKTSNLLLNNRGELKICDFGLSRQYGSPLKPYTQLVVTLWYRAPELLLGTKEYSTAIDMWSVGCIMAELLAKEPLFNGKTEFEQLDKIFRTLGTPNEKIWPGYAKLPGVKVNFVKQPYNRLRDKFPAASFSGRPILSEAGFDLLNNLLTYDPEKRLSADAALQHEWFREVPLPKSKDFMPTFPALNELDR
How it was run: as §1

LOC_OS04G57630-cb004 = system: LOC_OS04G57630-cb004
How it was run: as §1

LOC_OS05G07850-cb002 = system: LOC_OS05G07850-cb002
How it was run: as §1

LOC_OS05G16824-cb004 = system: LOC_OS05G16824-cb004
How it was run: as §1

LOC_OS05G28520-cb001 = system: LOC_OS05G28520-cb001
How it was run: as §1

LOC_OS05G30820-cb001 = system: LOC_OS05G30820-cb001
How it was run: as §1

LOC_OS05G43570-cb004 = system: LOC_OS05G43570-cb004
How it was run: as §1

LOC_OS06G16330-cb003 = system: LOC_OS06G16330-cb003
Chain of LOC_OS06G16330-cb003 (as listed by the source): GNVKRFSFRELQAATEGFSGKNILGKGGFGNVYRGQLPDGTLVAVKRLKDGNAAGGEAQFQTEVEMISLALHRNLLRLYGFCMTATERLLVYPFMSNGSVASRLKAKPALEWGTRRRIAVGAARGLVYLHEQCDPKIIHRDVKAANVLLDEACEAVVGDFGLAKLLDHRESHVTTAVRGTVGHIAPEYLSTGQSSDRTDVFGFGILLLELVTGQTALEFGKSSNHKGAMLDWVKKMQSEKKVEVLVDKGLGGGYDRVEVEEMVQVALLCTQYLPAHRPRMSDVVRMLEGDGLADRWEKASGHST
How it was run: as §1

LOC_OS06G22820-cb001 = system: T3, LOC_OS06G22820-cb001
T3 sequence (whole entry): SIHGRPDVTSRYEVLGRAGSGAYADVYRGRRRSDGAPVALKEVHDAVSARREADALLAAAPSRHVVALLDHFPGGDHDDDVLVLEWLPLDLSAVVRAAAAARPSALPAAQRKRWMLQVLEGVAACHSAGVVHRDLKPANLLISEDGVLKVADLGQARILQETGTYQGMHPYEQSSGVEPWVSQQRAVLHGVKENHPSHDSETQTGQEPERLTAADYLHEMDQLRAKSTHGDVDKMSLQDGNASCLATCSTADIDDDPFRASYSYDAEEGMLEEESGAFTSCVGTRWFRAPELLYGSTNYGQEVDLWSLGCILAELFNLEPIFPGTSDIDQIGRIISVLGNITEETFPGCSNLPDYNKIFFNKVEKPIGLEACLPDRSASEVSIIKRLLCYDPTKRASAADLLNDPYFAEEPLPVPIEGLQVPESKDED
How it was run: as §1

LOC_OS07G06570-cb004 = system: LOC_OS07G06570-cb004
How it was run: as §1

LOC_OS07G07230-cb001 = system: LOC_OS07G07230-cb001
How it was run: as §1
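Note: purified Escherichia coli-expressed rice kinase domain construct.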

SMILES	thermal shift delta Tm (LOC_OS02G45750-cb003) [°C]	thermal shift delta Tm (LOC_OS02G54510-cb004) [°C]	thermal shift delta Tm (LOC_OS03G04050-cb001) [°C]	thermal shift delta Tm (LOC_OS03G12390-cb001) [°C]	thermal shift delta Tm (LOC_OS03G27990-cb004) [°C]	thermal shift delta Tm (LOC_OS03G50450-cb001) [°C]	thermal shift delta Tm (LOC_OS03G50810-cb003) [°C]	thermal shift delta Tm (LOC_OS04G35114-cb001) [°C]	thermal shift delta Tm (LOC_OS04G38480-cb003) [°C]	thermal shift delta Tm (LOC_OS04G41100-cb001) [°C]	thermal shift delta Tm (LOC_OS04G57630-cb004) [°C]	thermal shift delta Tm (LOC_OS05G07850-cb002) [°C]	thermal shift delta Tm (LOC_OS05G16824-cb004) [°C]	thermal shift delta Tm (LOC_OS05G28520-cb001) [°C]	thermal shift delta Tm (LOC_OS05G30820-cb001) [°C]	thermal shift delta Tm (LOC_OS05G43570-cb004) [°C]	thermal shift delta Tm (LOC_OS06G16330-cb003) [°C]	thermal shift delta Tm (LOC_OS06G22820-cb001) [°C]	thermal shift delta Tm (LOC_OS07G06570-cb004) [°C]	thermal shift delta Tm (LOC_OS07G07230-cb001) [°C]
Cc1c(C(=O)N2CCOc3ccc(-c4ccc(N)nc4)cc3C2)ccc(S(C)(=O)=O)c1F	0.79	0.21	0.5	0.38	0.27	0.12	0.24	0.73	0.22	0.43	0.14	0.91	-4.24	0.33	0.36	0.13	1.82	0.73	0.94	0.23
Cc1cnc(Nc2ccc(OCCN3CCCC3)cc2)nc1Nc1cccc(S(=O)(=O)NC(C)(C)C)c1	2.37	0.89	0.72	3.03	1.33	1.51	3.13	3.12	1.88	0.68	1.75	8.73	6.93	0.76	0.92	0.64	4.38	0.29	0.27	0.07
COc1c(C)c(C(=O)c2ccc(N)c(C(=O)O)c2)n2ccccc12	0.38	0.3	0.46	-0.07	0.21	0.58	0.22	0.79	0.31	0.29	0.19	0.78	-2.73	0.86	0.51	0.58	-0.18	0.47	1.2	0.36
CC(C)(C)c1cc(NC(=O)Nc2ccc(Oc3ccnc4[nH]c(=O)cnc34)cc2F)n(-c2ccccc2)n1	8.1	3.28	0.21	4.04	0.22	0.17	2.66	0.44	2.2	7.51	10.3	12.5	0.62	0.57	0.39	0.48	5.36	0.49	1.22	-0.1
CN1CC[C@H](c2c(O)cc(O)c3c(=O)cc(-c4ccccc4Cl)oc23)[C@H](O)C1 [Flavopiridol (Alvocidib)]	1.64	0.69	0.2	1.66	1.06	0.4	0.4	2.64	0.88	0.66	0.36	5.16	2.71	-0.27	0.85	0.07	3.19	1.43	0.96	0
N#Cc1ccc(-c2c(-c3ncn[nH]3)sc(N3CCOCC3)c2C#N)c(F)c1	1.03	0.27	0.35	0.25	0.22	0	0.37	0.45	1.64	0.49	0.27	-0.29	-1.35	0.33	0.65	0.57	-0.08	0.61	1.08	0.24
